MPTP block: permeability transition pore inhibition | isolated mouse mitochondria, Ca2+ swelling absorbance, 30 min | inhibition, % at 10 µM | 360,000 tested, 1.4% active;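 active = inhibition of 50% or more, scaled per plate between neutral and stimulator controls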;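 also: 0% = DMSO wells given calcium and 100% = 1 mM EGTA wells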
aDG glyco act: increases alpha dystroglycan glycosylation. Pro5-aDG cells, alpha-DG glycosylation AlphaScreen (IIH6); 0% Pro5, 100% B10-LARGE cell signal. activation, % at 10 µM. 360,000 tested, 0.22% active. AID 624168;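 active = activation of at least 8% versus controls, or a plate z-score of at least 8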;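 also: Pro5 are CHO cells carrying HIG-tagged alpha-DG that lacks glycosylation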
TAG inh: inhibitors of triacylglycerol accumulation; H9c2 cells, Nile Red lipid (TAG) fluorescence; cells loaded with 200 µM oleic acid; inhibition, % at 12.5 µM; 230,000 tested, 0.66% active;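 active = pattern-corrected inhibition of lipid staining of at least 50% with the nuclear-stain viability signal not falling by more than 50%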;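 also: 0% = DMSO wells and 100% = triacsin C control wells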
NadD block: inhibitors of Staphylococcus aureus NadD. 360,000 tested, 0.78% active. purified NadD enzyme, colorimetric absorbance read-out. inhibition, % at 20 µM. AID 602399; in the data active = inhibition above about 26%
Rh123 counter: membrane potential counter-screen of mitochondrial pore inhibitors | 5,000 tested, 78% active | isolated mitochondria, Rhodamine 123 fluorescence | shares compounds with MPTP block | inhibition, % at 10 µM; in the data active = inhibition above about 22%;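 also: 0% = DMSO vehicle and 100% = positive control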
MPTP abs DR: dose response confirmation of mitochondrial permeability transition pore inhibitors; shares compounds with MPTP block; isolated mitochondria swelling, absorbance; IC50, µM; 780 tested, 58% active; AID 651561; in the data active = IC50 below about 20 µM
MPTP counter DR: MPTP inhibitor counter-screen activity, dose response; isolated mitochondria counterscreen, fluorescence read-out; 780 tested, 49% active; shares compounds with MPTP block; IC50, µM; in the data active = IC50 below about 80 µM
The depositor's hits bear a star; i = inactive; x = no result given. Compounds with a hit are over-represented: about 2.7% of the library has one in this group of screens.

SMILES	MPTP block	aDG glyco act	TAG inh	NadD block	Rh123 counter	others
Cc1cc(Nc2ccc(Cl)cc2)nc(NCc2ccccc2)n1	53*	0	x	12	31*
CC(=O)Nc1ccc(NC(=O)CSc2nnc(NC(=O)C3CC(=O)N(c4ccccc4)C3)s2)cc1 (configuration not stated)	0	0	12	2	x
CC(C)c1ccc(/C=N/NC(=O)c2cccc(Cl)c2)cc1	74*	0	-5	2	65*
COc1ccc(S(=O)(=O)c2ccc(OC)cc2)cc1	1	0	-16	1	x
CN(C)S(=O)(=O)c1cc(NC(=O)CN2CCCc3ccccc32)ccc1Cl	2	0	-15	18	x
COc1cc(S(=O)(=O)Nc2ccc3nc(C)sc3c2)ccc1NC(C)=O	68*	0	-11	-4	86*
Cc1ccc(C(C)C)c(OCCNCc2ccccc2)c1	56*	1	1	-8	19	MPTP abs DR=4.6*;MPTP counter DR=15*
CCCCCC/C(C)=C1/SC(=S)NC1=O	83*	0	x	2	75*
COc1ccc(C(=O)Nc2nnc(S(=O)(=O)N3CCOCC3)s2)cc1	-1	0	x	-6	x
O=C(Nc1cccc(C(F)(F)F)c1)C(Sc1ncnc2ccccc12)c1ccccc1 (configuration not stated)	60*	0	x	12	68*
O=C(Nc1cccnc1)Nc1ccc(F)c(Cl)c1	93*	0	x	0	85*
COc1ccc2nc(SCC(=O)Nc3nccs3)[nH]c2c1	1	0	13	-2	x
O=C(Nc1ccccc1)C1CCOC1=O (configuration not stated)	1	0	-11	-7	x
CN(C(=O)CN1C(=O)c2ccccc2S1(=O)=O)C1CCCCC1	-1	0	1	2	x
O=C(/C(N=Nc1cccc([N+](=O)[O-])c1)=C(/O)c1ccc(Br)cc1)C(F)(F)F	78*	0	2	5	62*
O=C(COC(=O)C1CCN(S(=O)(=O)c2ccc(Cl)c(C(F)(F)F)c2)CC1)NCC1CCCO1 (configuration not stated)	0	0	7	1	x
CCc1ccccc1N(C)S(=O)(=O)c1ccc2[nH]cc(C(=O)N3CCc4ccccc43)c(=O)c2c1	64*	0	x	19	63*
CCOC(=O)C1=CCN(S(=O)(=O)c2ccccc2F)C1c1cccc(C)c1 (configuration not stated)	1	0	x	-5	x
CCN(CC(=O)NC(=O)NC1CCCC1)Cc1ccccc1	0	0	6	-3	x
O=C(O)c1cccc(N/N=C/c2cc(Br)cc(Br)c2O)c1	13	0	9	0	x
S=C(NCc1ccncc1)Nc1ccc(Cl)c(Cl)c1	88*	1	x	6	92*
Cc1cccc(NS(=O)(=O)c2cccc(C(=O)NCC(c3ccco3)N(C)C)c2)c1 (configuration not stated)	1	0	1	-4	x
CC(=O)C1CCC2C3CC=C4CC(SC(=N)N)CCC4(C)C3CCC12C (configuration not stated)	80*	0	21	7	24*
CCOC(=O)c1ccc(Nc2nnc(C(C)(C)C)c(=O)[nH]2)cc1	93*	0	-10	3	83*
Fc1ccc(NC(=S)N2CCN(c3cccc(C(F)(F)F)c3)CC2)cc1	101*	0	x	-5	75*
O=C(Nc1ncnc2c1ncn2[C@@H]1O[C@H](/C=C/C(=O)N2CCN(c3ccc(F)cc3)CC2)[C@@H](O)[C@H]1O)c1ccccc1	1	0	x	3	x
Oc1c(Cl)cc(Cl)cc1C1=NNC(c2ccc(Cl)cc2)C1 (configuration not stated)	68*	0	-5	18	30*
O=C(CSc1ncc(-c2ccc(F)cc2)n1Cc1ccco1)Nc1ccc2c(c1)OCO2	85*	3	13	2	62*
CC(C)(C)c1ccc(S(=O)(=O)/N=C2\C=C(NS(=O)(=O)c3ccccc3)C(=O)c3ccccc32)cc1	99*	0	x	40*	25*
C=CCOC(=O)Nc1nc(CCNC(=O)OCc2ccccc2)c(C(=O)OC)s1	6	0	x	x	x

Screening results as filed in PubChem BioAssay.
